The panel holds about 83,000 compounds, 20% with a hit somewhere; the sample as a whole holds those more often.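 Note: values are percent growth. 100 is the growth of untreated cells, values between 100 and 0 indicate rising inhibition; between -100 and 0 indicates cell death.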 Values without a mark were called inactive. The source made the active and inactive calls. Rule for the calls: active = growth percent below 10; inactive = the rest.

Common to all, as to test: NCI-60 one-dose screen, 48 h (100 = growth as untreated, 0 = no growth, -100 = all killed)
What all share (conditions): 10 µM unless noted

Experiment [1] has as its system NCI-H23 lung.
The test system of experiment [2] is NCI-H226 lung.
In experiment [3] the test system is NCI-H322M lung.
For experiment [4], the system named is HOP-62 NSCLC.
Experiment [5] concerns NCI-H460 lung.
Experiment [6] deals with NCI-H522 lung.
For experiment [7], the system named is A549/ATCC NSCLC.
In experiment [8] the test system is 786-0 renal.
For experiment [9], the system named is COLO 205 colon.
The subject of experiment [10] is DU-145 prostate.
Experiment [11] relates to K-562 leukemia.
Experiment [12] concerns MALME-3M melanoma.
Experiment [13] concerns MDA-MB-231 breast.
For experiment [14], the system named is RXF 393 renal.
For experiment [15], the system named is SF-268 CNS.
Experiment [16] has as its system SF-295 CNS.
Experiment [17] concerns SF-539 CNS.
Experiment [18] deals with UACC-257 melanoma.
In experiment [19] the test system is M14 melanoma.
For experiment [20], the system named is HOP-92 NSCLC.

As for `COC(=O)c1ccc2c(c1)c1c(C)c3ccncc3c(C)c1n2C`, the growth in [1] was 24.1%; in experiment [2] it was 25%; in experiment [3], 33.6%; in experiment [4], 24%; in experiment [5], 8.82% (active); in experiment [6] it was 6.4% (active). For the same compound, the growth in [7] is 7.22% (active); in [8], 28.5%; in experiment [9], 2.15% (active); in [10] it was 22.7%; in experiment [11] it was 8.47% (active); in experiment [12], 5.36% (active). Also, the growth in experiment [13] was 25.1%; in experiment [14] it was 17.5%; in experiment [15], 26.3%; in experiment [16], 24.1%; in experiment [17], 31.9%; in experiment [18], 1.45% (active). In experiment [19], the growth was 30.8%.

As for `CO[C@H](C(=O)[C@@H](O)[C@@H](C)O)[C@@H]1Cc2cc3cc(O[C@H]4C[C@@H](O[C@H]5C[C@@H](O)[C@H](O)C(C)O5)[C@H](O)C(C)O4)c(C)c(O)c3c(O)c2C(=O)[C@H]1O[C@H]1C[C@@H](O[C@H]2C[C@@H](O[C@H]3C[C@@H](OC)[C@H](O)C(C)O3)[C@@H](O)C(C)O2)C(O)(O)C(C)O1` (stereo partly specified), the growth in experiment [1] is 7.35% (active); in experiment [2], -20.8% (active); in experiment [3], 9.68% (active); in experiment [4] it was -3.61% (active); in experiment [20], 9.37% (active); in [6], -20.2% (active). Besides, the growth was 3.64% (active) in experiment [7]; 11.2% in experiment [8]; -80% (active) in experiment [9]; 19.5% in experiment [10]; 12.1% in [11]; -36.8% (active) in [12]. The growth is 5.02% (active) in experiment [13]; -57.9% (active) in experiment [14]; 26.3% in experiment [15]; 12.4% in [16]; -0.417% (active) in experiment [17]; -20.5% (active) in [18]. Also, in experiment [19], the growth was 11.1%.

Consider `CN(C)c1ccc(/C=C2/C=C(c3ccccc3)OC2=O)cc1`, for which the growth in [1] is 95.4%; in experiment [2] it was 105%; in experiment [3], 96.9%; in experiment [4], 96.3%; in experiment [6] it was 55.7%; in experiment [7], 96.4%. Moreover, the growth is 100% in experiment [8]; 99.3% in experiment [9]; 101% in [10]; 46.9% in [11]; 96.2% in [12]; 109% in experiment [13]. In addition, the growth in experiment [14] was 89.5%; in [15], 101%; in experiment [16], 79.4%; in experiment [17], 102%; in [18], 89.2%; in [19] it was 86.1%.

On to `Cc1ccc(C(=O)c2ccc(CC(=O)N/N=C/c3ccc(O)cc3O)n2C)cc1`, for which the growth in experiment [1] was 42.4%; in [2] it was 65.7%; in experiment [3], 38%; in experiment [4], 40.6%; in experiment [20], 83.1%; in [6], 55.5%. Further, the growth was 46.6% in experiment [7]; 43.4% in experiment [8]; 41.8% in experiment [9]; 51.3% in [10]; 45% in [11]; 48.6% in experiment [12]. Also, the growth is 51.4% in experiment [13]; 49.7% in [14]; 37.3% in experiment [15]; 47.2% in [16]; 44.4% in experiment [17]; 68.3% in experiment [18]. Further, the growth in [19] is 28.8%.

Turning to `O=C1OCC2=C1C(c1cccc(C(F)(F)F)c1)c1cc3c(cc1N2CCO)OCO3` (stereo unspecified), the growth in experiment [1] was 29.5%; in [2], 66%; in experiment [3], 42.4%; in [4], 33%; in [20], 51.4%; in experiment [6], 16.1%. Further, the growth in experiment [7] is 28.9%; in [8], 28.5%; in [9], -2.39% (active); in experiment [10], 10.7%; in experiment [11] it was 9.02% (active); in [12], 63.9%. The growth in experiment [13] was 44%; in experiment [14] it was 1.92% (active); in [15], 47.6%; in experiment [16] it was -2.78% (active); in [17], -3.02% (active); in experiment [18] it was 74.2%. Further, the growth in experiment [19] was 2.33% (active).

For `Cn1c(O)c(C(/C=C/c2ccccc2)=Nc2ccccc2N)c(=O)n(C)c1=O`, the growth in experiment [1] was 94.2%; in [2] it was 97.9%; in experiment [3], 105%; in experiment [4], 105%; in experiment [20], 82.4%; in [6], 90.3%. Moreover, the growth in [7] was 103%; in [8], 103%; in experiment [9], 95%; in [10], 117%; in [11], 55.9%; in experiment [12], 118%. Also, the growth in experiment [13] is 91.4%; in experiment [14] it was 109%; in [15], 114%; in experiment [16], 105%; in experiment [17], 107%; in experiment [18] it was 106%. The growth in experiment [19] was 104%.

As to `Cc1ccc(/C=C(\C#N)C(=O)Nc2ncc(Cc3cc(Cl)ccc3Cl)s2)o1`, the growth in [1] was 67.1%; in [2], 90.1%; in experiment [3], 47.3%; in experiment [5], 30.6%; in experiment [20], 77%; in [6], 48.6%. Besides, the growth in [7] is 39.8%; in [8], 46.9%; in experiment [9] it was 102%; in [10], 60%; in experiment [11], 24.6%; in experiment [12], 54.3%. The growth was 76.4% in experiment [13]; 38.3% in [14]; 44.2% in experiment [15]; 5.34% (active) in experiment [16]; 16.9% in experiment [17]; 35.3% in experiment [18]. In addition, in experiment [19], the growth was 69.4%.

For `N#CC(C#N)N=Nc1ccc(Cl)cc1Cl`, the growth in experiment [1] is 86.2%; in experiment [2], 97.7%; in experiment [3] it was 107%; in experiment [5], 105%; in experiment [20], -26.5% (active); in [6], 39.3%. The growth is 105% in experiment [7]; 91.2% in experiment [8]; 67.2% in experiment [9]; 80.8% in experiment [10]; 40.7% in experiment [11]; 77.3% in experiment [12]. Also, the growth was 68.2% in [13]; 116% in experiment [14]; 103% in experiment [15]; 100% in [16]; 74.7% in [17]; 87.3% in [18]. Besides, the growth in experiment [19] was 81.8%.

These data come from PubChem BioAssay (NCI).
